Assay outcomes (PubChem BioAssay)
CYP2C19 activ: human CYP2C19 activators, primary screen, biochemical, luminescence; Cytochrome P450 2C19 (Homo sapiens), P33261; recombinant CYP2C19, luciferin-H EGE luminescence; active compounds read high; 0 = fully inhibited enzyme, 1 = untreated enzyme; activation factor at 5 µM; 96,000 tested, under 10 active; AID 1025, 2008;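 active means activation factor of at least 2 at 5 µM in the primary screen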;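 further: 0 = wells with 2.5 mM tranylcypromine and 1 = vehicle-only wells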
Target sequence (P33261 whole entry, looked up): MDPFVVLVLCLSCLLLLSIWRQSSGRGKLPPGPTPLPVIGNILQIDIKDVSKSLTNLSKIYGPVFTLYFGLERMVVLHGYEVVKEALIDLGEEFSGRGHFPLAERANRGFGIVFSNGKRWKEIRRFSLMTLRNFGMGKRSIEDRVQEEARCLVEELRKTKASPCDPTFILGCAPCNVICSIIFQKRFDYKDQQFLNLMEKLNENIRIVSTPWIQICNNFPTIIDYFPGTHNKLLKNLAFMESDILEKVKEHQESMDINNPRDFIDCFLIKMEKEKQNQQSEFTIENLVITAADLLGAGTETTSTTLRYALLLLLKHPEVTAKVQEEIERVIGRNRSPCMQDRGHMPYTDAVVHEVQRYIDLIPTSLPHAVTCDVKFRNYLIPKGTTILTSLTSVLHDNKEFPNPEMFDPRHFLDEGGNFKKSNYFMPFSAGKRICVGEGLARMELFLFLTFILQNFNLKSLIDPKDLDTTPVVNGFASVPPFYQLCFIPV
Measles CPE: compounds protecting cells from measles virus cytopathic effect, primary screen, measles RdRp inhibitor project, single point, MLSMR library, absorbance; Measles virus-infected cells, CPE protection; protection (pct of control), % at 4 µM; actives 1.5% (n = 140,000); AID 841, 2007; in the data active means protection mostly above about 24%, no sharp cut-off; inactive means mostly below about 26%
CYP2C19 inh: blockers of cytochrome P450 2C19 activity – biochemical, luminescence, ADME assay, primary screen; CYP2C19 Supersomes, luciferin-H EGE luminescence, 30 min; inhibition, % at 5 µM; actives 21% (n = 96,000);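 active means CYP2C19 inhibition above a set limit at 5 µM in the primary screen, cut at about 50% in these data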;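 further: plate controls were negative control wells for no effect and 2.5 mM tranylcypromine positive control for full effect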
CYP2C9 inh: blockers of cytochrome P450 2C9 activity – biochemical, luminescence, ADME assay, primary screen. CYP2C9 Supersomes, luciferin-H conversion. inhibition, % at 5 µM. actives 20% (n = 96,000). AID 777, 2007;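 active means blocking of liver enzyme CYP2C9 beyond about 50% at 5 µM, limit read from the data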
CYP2C9 act: human CYP2C9 activators, primary screen, biochemical, luminescence; Cytochrome P450 2C9 (Homo sapiens), P11712; recombinant CYP2C9, luciferin-H conversion; active compounds read high; factor 1 = untreated enzyme, 0 = blocked; activation factor at 5 µM; actives 1.4% (n = 96,000);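 active means activation factor of 2 or more for CYP2C9 at a 5 µM dose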;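 further: 0 = sulfaphenazole-blocked wells and 1 = vehicle-only wells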
* = called active by the depositor; . = not tested or not shown. An excerpt weighted towards active compounds, which were near 22% of everything screened.

SMILES	CYP2C19 activ	Measles CPE	CYP2C19 inh	CYP2C9 inh	CYP2C9 act
C/C(=N\NC(=O)c1ccc(Cn2cc([N+](=O)[O-])cn2)o1)c1cccc(NC(=O)c2cccnc2)c1	.	3	.	.	.
COC(=O)c1ccc(-n2nnnc2SCC(=O)N2CCCCC2)cc1	0.7	8	26	55*	0.4
Cc1ccc(O)c(-c2cc(-c3cccc(F)c3)n[nH]2)c1	0.7	29	33	69*	0.3
CN(C)CCSc1nnc2[nH]c3ccccc3c2n1	.	2	.	.	.
Cc1occc1C(=O)NCc1ccc2c(c1)OCO2	0.1	7	88*	26	0.7
O=C1c2ccccc2CC1Sc1nnc(-c2ccncc2)o1 (configuration not stated)	0	8	96*	87*	0.1
CCN1C(=O)N/C(=C/c2ccc(C)o2)C1=O	.	9	.	.	.
CCOC(=O)c1ccc(NC(=O)c2ccc(NS(C)(=O)=O)cc2)cc1	1	7	-1	6	0.9
COc1ccccc1/C=C/C1=NC(=C\C=C/c2ccccc2)/C(=O)O1	.	38	.	.	.
CCCCOc1ccc(CNC(=S)N/N=C/c2ccc(OC)c(OC)c2)cc1	0.9	6	8	60*	0.4
COCCNC(=O)C(c1cccs1)N(CCc1ccccc1)C(=O)Cn1nnc2ccccc21 (configuration not stated)	1.1	5	-5	-4	1
CCCc1nccn1S(=O)(=O)c1cc(OC)ccc1OC	0.1	33	90*	56*	0.4
CCC(Sc1ncccc1C(=O)OC(C)C)C(=O)N1CCOCC1 (configuration not stated)	0.9	24	6	21	0.8
CCc1cc2c3c(c1)C(C)CC(C)(C)N3C(=O)C2=O (configuration not stated)	.	3	.	.	.
Cn1nc(-c2ccc(N3CCCCC3)c(NC(=O)c3ccco3)c2)c2ccccc2c1=O	0.4	7	59*	96*	0
Cc1ccc(NC(=O)c2ccccc2N(C)S(C)(=O)=O)cc1C	0.5	6	50*	-5	1
O=C(NNc1nc2ccccc2s1)Nc1ccccc1	.	20	.	.	.
O=C(c1ccco1)N1CCN(C(=O)c2cc(-c3ccccn3)nc3ccc(Cl)cc23)CC1	0.5	4	53*	88*	0.1
CCOC(=O)Cn1c(=O)oc2cc(S(=O)(=O)NC(C)c3ccccc3)ccc21 (configuration not stated)	0.2	13	78*	51*	0.5
COc1ccc(Cl)cc1C(=O)NNC(=O)c1cccnc1	1	5	-3	-38	1.4
Cc1cccc(NC(=O)CCn2ccnc2C)c1	0.4	6	62*	14	0.9
COc1ccc(CCNc2oc(-c3ccccc3OC)nc2C#N)cc1	0.1	5	92*	60*	0.4
O=C(CN(C(=O)CCNC(=O)c1ccco1)c1ccccc1)NC1CCCC1	0.7	13	25	24	0.8
CCOC(=O)C(=NC(C)(C)C)NNc1cc(Cl)ccc1Cl	.	4	.	.	.
O=C(O)CP(=O)(c1ccccc1)c1ccccc1	1.1	0	-5	14	0.9
SMILES	CYP2C19 activ	Measles CPE	CYP2C19 inh	CYP2C9 inh	CYP2C9 act
O=C(Nc1cccnc1)c1cc(-c2ccc(Br)cc2)on1	1.2	7	-19	21	0.8
CCOC(=O)c1ccc(NC(=O)CC2S/C(=N/N=C/c3c[nH]c4ccccc34)NC2=O)cc1 (configuration not stated)	.	28*	.	.	.
COc1ccccc1NC(=S)NCC1CCCCC1	.	7	.	.	.
CCCCN(Cc1ccccc1)S(=O)(=O)c1ccc2[nH]c(=O)oc2c1	0.2	5	76*	16	0.8
NCCN=C1NS(=O)(=O)c2ccccc21	.	6	.	.	.
COc1cc(N)cc(NC(=O)c2ccncc2)c1	0.8	6	18	3	1
C=CCn1c(SCc2csc(C)n2)nc2sc3c(c2c1=O)CCCCC3	0.5	14	45	88*	0.1
Cc1ccc(-c2cc(C(=O)NCc3cccs3)no2)cc1	1.1	3	-13	-4	1
CC(/C=N/n1cnnc1)=C\c1ccccc1	0.1	19	94*	13	0.9
COc1ccc(/C=C(\NC(=O)c2cccs2)C(=O)Nc2cccc3ccccc23)cc1OC	.	17	.	.	.
COC(=O)c1cccc(NC(=O)c2ccc3c(c2)C(=O)N(CC2CCCO2)C3=O)c1 (configuration not stated)	0.7	8	35	31	0.7
CC1CCCC(NC(=O)CSc2nnnn2C)C1C (configuration not stated)	0.7	10	26	-12	1.1
COc1cccc(OCC(=O)N(Cc2nc(-c3ccc(Cl)cc3)no2)C(C)C)c1	0.1	2	88*	87*	0.1
Cc1ccccc1N(CC(=O)Nc1ccccc1C(=O)O)S(C)(=O)=O	1.1	26	-6	89*	0.1
C=CCn1c(SCC(=O)NCc2ccco2)nc2sc3c(c2c1=O)CCCC3	1	10	1	20	0.8
COC(=O)c1ccc(-c2ccc(C(=O)N3CCCN(C)CC3)cc2)cc1	0.9	22	7	-26	1.3
Cc1ccc(S(=O)(=O)N(Cc2ccccc2)Cc2ccco2)cc1	0.2	19	83*	90*	0.1
COc1ccc(S(=O)(=O)Nc2ccc(C(F)(F)F)cc2)cc1OC	0	9	99*	62*	0.4
c1ccc2ncc(-n3cnnn3)cc2c1	1	38*	3	-3	1
COc1cc(C2Nc3ccccc3C(=O)N2c2ccccc2)ccc1O (configuration not stated)	0.6	9	38	75*	0.3
CCN(CC)C1=CC2=CC(=C(C#N)C#N)CCC2CC1 (configuration not stated)	.	39*	.	.	.
CCOC(=O)C1=C(NC#N)OC(C)=C(C)C1c1ccc(O)cc1 (configuration not stated)	0	21	96*	70*	0.3
Cc1ccc(C(=O)NC(O)C(Cl)Cl)cc1 (configuration not stated)	.	3	.	.	.
N#Cc1ccsc1NC(=O)CN1CCCCCC1	0.5	6	50*	21	0.8
